Shown are actives, neighbours in structure and some others; about 3% of the full set was active somewhere.
PAFAH1B3 inh – PAFAH1B3 (human) inhibition; recombinant PAFAH1B3, FP-rhodamine probe, fluorescence polarization; inhibition, % at 3.39 µM; hit rate 0.28% among 340,000;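 active means inhibition above the screen-wide average of all tested compounds plus 3 SD, cut at about 25% in these data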;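 further: 0% = enzyme with DMSO only and 100% = wells lacking PAFAH1B3 protein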
Target sequence (Q15102 whole entry, looked up): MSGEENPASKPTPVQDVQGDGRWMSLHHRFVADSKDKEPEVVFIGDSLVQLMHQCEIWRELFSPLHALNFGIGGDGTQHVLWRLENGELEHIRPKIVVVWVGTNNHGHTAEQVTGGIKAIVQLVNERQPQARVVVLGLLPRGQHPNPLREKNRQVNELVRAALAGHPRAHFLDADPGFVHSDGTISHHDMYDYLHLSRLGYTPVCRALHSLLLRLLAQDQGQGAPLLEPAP
ATG4B inh – inhibitors of human ATG4B cysteine protease; inhibition, % at 8.33 µM; Q9Y4P1; hit rate 0.51% among 340,000; ATG4B cleavage of LC3-PLA2, NBD-HPC fluorescence, 1 h; in the data active means inhibition above about 40%
pPAFAH inh – inhibitors of human plasma PAF acetylhydrolase (pPAFAH). Q13093. recombinant pPAFAH, FP-rhodamine probe fluorescence polarization. inhibition, % at 3.39 µM. hit rate 1.5% among 330,000. AID 463082;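 active means inhibition above the mean inhibition across the screen plus 3 SD, cut at about 25% in these data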;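 further: inhibitors block binding of the rhodamine activity-based probe so polarization drops; 0% = enzyme with DMSO and 100% = wells lacking pPAFAH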
PAFAH1B2 FP inh – PAFAH1B2 (human) inhibition | P68402 | recombinant PAFAH1B2, FP-rhodamine activity probe, fluorescence polarization | inhibition, % at 3.39 µM | hit rate 1.2% among 340,000 | AID 492953;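 active means inhibition above the mean of all tested compounds plus 3 SD, cut at about 24% in these data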;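 further: 0% = enzyme with DMSO and 100% = wells lacking PAFAH1B2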
Target sequence (P68402 whole entry, looked up): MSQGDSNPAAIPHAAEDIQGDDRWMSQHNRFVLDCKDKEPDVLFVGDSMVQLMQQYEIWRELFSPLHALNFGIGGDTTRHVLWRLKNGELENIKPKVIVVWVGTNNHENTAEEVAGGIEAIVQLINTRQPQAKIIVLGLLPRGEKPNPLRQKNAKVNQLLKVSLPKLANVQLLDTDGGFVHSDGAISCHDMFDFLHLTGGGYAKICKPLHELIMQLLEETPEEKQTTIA
PAFAH2 inh – inhibitors of human PAFAH2. recombinant PAFAH2, FP-rhodamine activity probe, fluorescence polarization. inhibition, % at 3.39 µM. hit rate 0.99% among 340,000. AID 492956;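 active means inhibition above the mean over all tested compounds plus 3 SD, cut at about 30% in these data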;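 further: inhibitors block probe labeling of enzyme so polarization drops; 0% = enzyme with DMSO and 100% = wells lacking PAFAH2 protein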
DAGLB inh – blocks human DAGLB lipase activity. HEK293T DAGLB membrane lysate, EnzChek fluorogenic substrate. inhibition, % at 5.17 µM. hit rate 0.059% among 340,000. AID 504411; in the data active means inhibition above about 34%;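 further: 0% = enzyme with vehicle and 100% = wells lacking enzyme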
An asterisk follows results filed as active; / = no result given.

SMILES	PAFAH1B3 inh	ATG4B inh	pPAFAH inh	PAFAH1B2 FP inh	PAFAH2 inh	DAGLB inh
Cc1cccc(NC2=C/C(=N/S(=O)(=O)c3cccs3)c3ccccc3C2=O)c1	64*	28	22	23	14	9
CSc1nc2ccc(NS(=O)(=O)c3ccc([N+](=O)[O-])cc3)cc2s1	/	-3	8	/	/	/
CC(=O)Nc1ccc(NC(=O)c2c(C)nn(-c3ccccc3)c2Cl)cc1C	2	-3	1	4	9	2
Cc1onc(-c2ccccc2)c1C(=O)N1CCC(CO)(Cc2ccccc2)CC1	0	6	0	-1	-6	-1
O=C(CN1CCN(c2ccc(F)cc2)CC1)NCc1ccc(Cl)cc1	-3	-10	0	0	-1	-1
COc1ccc(NC(=O)c2cc(-c3ccco3)nc3ccccc23)cc1S(=O)(=O)N1CCOCC1	7	-7	-13	2	11	2
COCCOC(=O)c1c(C)nc(SCC(=O)Nc2ccc(OC)cc2)c(C#N)c1-c1ccco1	5	-4	27*	-3	1	-7
Cc1ccccc1-c1cc2nc(C)c(Cl)c(=O)n2[nH]1	14	0	2	4	4	5
CCNc1nc(Oc2c(Cl)cccc2Cl)cc(C(F)(F)F)n1	-3	1	0	4	0	-6
Cc1cc(Br)ccc1OCC(=O)NNC(=O)C(=O)Nc1ccccc1	2	8	9	27*	11	5
O=C(c1ccc(S(=O)(=O)Nc2ccccc2)cc1)N1CCCC1	4	-6	17	1	0	0
CCOC(=O)N1CCN(c2ncnc3c2[nH]c2ccc(OC)cc23)CC1	1	-11	10	1	19	-2
Cc1cc(C)c(NS(=O)(=O)c2c(C(=O)N3CCOCC3)c(C)n(C)c2C)c(C)c1	8	-9	29*	0	2	3
CCCCN(C(=O)c1nn(C)c(=O)c2ccccc12)c1c(N)n(CC(C)C)c(=O)[nH]c1=O	9	-3	-2	0	0	1
COc1ccc2[nH]c3c(N4CCc5ccccc5C4)ncnc3c2c1	15	26	33*	10	10	0
CCCCCC1CC(/C(C)=N/NC(N)=O)OC1=O (stereo not drawn)	0	-7	0	0	9	0
Cc1noc(C)c1C(c1ccccc1)S(=O)(=O)c1ccccc1 (stereo not drawn)	7	16	2	2	-3	2
CCC(=O)Nc1ccc(-c2nc3ccccc3c(=O)o2)cc1	-6	9	/	7	3	2
CC(OC(=O)c1ccc([N+](=O)[O-])s1)C(=O)Nc1ncc(Cl)cc1Cl (stereo not drawn)	30*	-18	26*	17	30*	-1
CC(NC(=O)c1cc(S(=O)(=O)N2CCOCC2)ccc1N1CCCC1)c1ccc(Cl)c(Cl)c1 (stereo not drawn)	4	-2	28*	-1	10	0
CCCCC/C=C\C/C=C\C/C=C\C/C=C\CCCC(=O)O	/	/	47*	/	/	/
Cc1ccc(OCCOC(=O)c2sc(=S)n(C)c2C)cc1	-6	6	0	10	3	-9
Cc1cc2[nH]c(=O)c(=O)[nH]c2cc1S(=O)(=O)N1CCC(C)CC1	7	-7	5	25*	3	0
O=C(Nc1ccc(-c2cnco2)cc1)c1ccccc1	4	-2	2	4	2	-1
Cc1onc(-c2ccc(Cl)cc2)c1-c1ccnc(SCC(=O)Nc2ccc(C(C)C)cc2)n1	-13	-9	0	30*	-17	-17
SMILES	PAFAH1B3 inh	ATG4B inh	pPAFAH inh	PAFAH1B2 FP inh	PAFAH2 inh	DAGLB inh
Cc1ccc(-c2c(C(=O)Nc3ccccc3C)c(C)[nH]c(=S)c2C#N)o1	/	-6	27*	/	/	/
Cc1cccc(NC(=O)COC(=O)c2cccc3c2C(=O)c2ccccc2C3=O)c1C	13	32	31*	4	13	2
CCc1ccc(NC(=O)NNC(=O)c2cc3ccccc3cc2O)cc1	13	8	33*	8	-19	2
CCCC(C)c1nnc(NC(=O)COc2ccc3c(c2)OCO3)s1 (stereo not drawn)	5	-1	-4	-14	-4	1
CN1CCN(C(=O)c2ccc(S(=O)(=O)Nc3ccccc3)cc2)CC1	1	0	25*	5	2	1
CN(CC(=O)Nc1ccccc1Br)C(=O)CN1CCN(Cc2ccc(Cl)cc2)CC1	7	-11	-1	6	5	1
Cc1ccc(C(=O)NCC2(c3ccccc3)CCCC2)cc1	5	0	15	92*	4	-5
O=C(Nc1nnc(SCc2ccc(F)cc2)s1)C1CC(=O)N(c2ccc3c(c2)OCCO3)C1 (stereo not drawn)	-3	5	26*	4	0	1
COc1ccc(NC(=O)COC(=O)Cc2ccsc2)c(OC)c1	9	-4	30*	-2	7	-1
COc1ccc(/C=N/NC(=O)CN(Cc2ccccc2)S(=O)(=O)c2ccc3c(c2)OCCO3)cc1	-3	-7	16	-1	-5	3
O=Cc1ccc(O)c(O)c1	9	-5	1	-3	1	1
CN(Cc1ccccc1)C(=O)COC(=O)CNS(=O)(=O)c1ccc2ccccc2c1	2	-8	16	4	1	0
O=C1CCc2cc(NS(=O)(=O)c3ccc(Br)cc3)cc3c2N1CC3	14	4	2	19	5	2
c1coc(-c2nnc(-c3ccco3)nn2)c1	19	6	32*	18	32*	3
COc1ccc(-c2[nH]c(-c3ccc(SC)cc3)nc2SCC(=O)Nc2nccs2)cc1	25	13	7	27*	-21	4
CCOc1cccc(=O)c2c(C)n(Cc3ccccc3)c(C)c12	3	-16	27*	-1	7	1
COC(=O)c1ccc(N2CCCCC2)c(NS(=O)(=O)c2ccc(C)cc2)c1	4	-12	-1	3	1	-9
Cc1ccc(C)n1-c1ccc(C(=O)O)cc1	/	/	31*	/	/	/
CCOC(=O)C1CCC(CN(Cc2ccccc2)S(=O)(=O)c2ccc([N+](=O)[O-])cc2)CC1 (stereo not drawn)	4	7	4	3	-5	-13
Cc1ccc(NC(=O)c2cc(-c3ccco3)nc3ccccc23)cc1S(=O)(=O)N1CCOCC1	0	-1	27*	-6	-8	4
CC(=O)c1ccc(N2CCN(C(=O)[C@H](C)NC(=O)c3ccccc3Cl)CC2)cc1	10	-6	4	6	-1	-1
Cc1cccc(Nc2nnc(SC/C(O)=C(\C#N)c3nc4ccccc4[nH]3)s2)c1C	9	38	28*	21	11	10
CC(NC(=O)C1CCCC1)c1ccc(Br)cc1 (stereo not drawn)	3	3	2	40*	3	-2
N=C1/C(=C\c2ccc(-c3ccc(C(=O)O)cc3)o2)C(=O)N=C2SC=C(c3ccccc3)N12	25	11	/	28*	34*	1
COCCNC(=O)C(=O)Nc1cc2c3c(c1)CCC(=O)N3CCC2	3	-2	3	1	6	-1

High-throughput results deposited in PubChem by several laboratories.
